hDAT+cocaine: changed hDAT dopamine uptake under cocaine IC80, either direction, primary screen, cocaine antagonist project, cell-based, LLC-PK1 hDAT, [14C]-dopamine uptake, MLSMR | LLC-PK1 hDAT cells, [14C]-dopamine uptake with cocaine IC80; actives deviate in either direction | B-score at 10 µM | hit rate 1.3% among 110,000;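 active = Z score or B-score, a plate-position-corrected score, falls beyond the plate's 99.7% confidence bounds, in either direction; inactive = both scores lie inside the 99.7% bounds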;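 also: scored against the spread of the other compound wells on the same plate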
D1 mod: D1 CRE-luciferase signal change, two-sided – cell-based, HEK293 D1, dopamine EC30, D1 allosteric modulator project, primary screen | D(1A) dopamine receptor (Homo sapiens), P21728 | dopamine EC30 potentiation; actives deviate in either direction | B-score at 10 µM | hit rate 5.9% among 58,000;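 active = luminescence count or its row- and column-corrected plate score outside the 99.7% band of the plate's sample wells, on either side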
BAP1 inh: inhibitors of BAP1 deubiquitinase, primary screen, biochemical, Ub-AMC fluorescence, kinetic | AID 436, 2006 | hit rate 0.48% among 72,000 | calls only at 20 µM | recombinant BAP1, Ub-AMC hydrolysis fluorescence kinetic; active compounds read low;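 active = activity remaining at or below 50% of control, provided the compound also passes the data quality filters; inactive = the rest, including low values that fail the filters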;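 also: 100% = DMSO wells rate and 0% = substrate alone blank rate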
Target sequence (Q92560 whole entry, looked up): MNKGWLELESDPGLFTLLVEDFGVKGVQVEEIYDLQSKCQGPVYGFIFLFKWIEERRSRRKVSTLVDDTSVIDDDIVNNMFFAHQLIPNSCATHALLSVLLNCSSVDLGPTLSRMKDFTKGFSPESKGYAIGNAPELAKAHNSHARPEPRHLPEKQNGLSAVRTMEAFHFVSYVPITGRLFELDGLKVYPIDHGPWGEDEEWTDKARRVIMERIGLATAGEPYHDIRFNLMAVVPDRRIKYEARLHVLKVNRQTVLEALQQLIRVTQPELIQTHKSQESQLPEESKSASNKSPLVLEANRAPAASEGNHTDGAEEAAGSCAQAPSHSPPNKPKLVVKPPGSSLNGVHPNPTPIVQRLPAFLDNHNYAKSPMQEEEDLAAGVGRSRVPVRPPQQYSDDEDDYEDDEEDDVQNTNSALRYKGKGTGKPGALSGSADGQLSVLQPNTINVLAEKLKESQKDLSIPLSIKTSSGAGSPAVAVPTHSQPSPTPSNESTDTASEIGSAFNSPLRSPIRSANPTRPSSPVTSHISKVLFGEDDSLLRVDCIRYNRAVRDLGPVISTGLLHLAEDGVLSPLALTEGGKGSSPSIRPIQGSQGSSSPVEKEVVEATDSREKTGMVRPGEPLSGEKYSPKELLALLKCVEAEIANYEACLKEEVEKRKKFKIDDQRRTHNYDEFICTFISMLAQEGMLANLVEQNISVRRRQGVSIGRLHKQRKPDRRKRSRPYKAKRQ
D1 PAM confirm: D1 receptor positive allosteric modulators, retest, confirmation, cell-based, HEK293 D1, CRE-luciferase, duplicate. dopamine EC30 potentiation; active compounds read high. shares compounds with D1 mod. hit rate 88% among 2,200. luminescence at 10 µM;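 active = luminescence in either of two replicates above the same-plate mean plus 3 SD of the low-dose dopamine control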
D1 ag no DA: D1 receptor agonism without dopamine, confirmation, mechanism study for D1 allosteric modulator project, cell-based, HEK293 D1, CRE-luciferase, secondary assay 1; luminescence, no dopamine; active compounds read high; shares compounds with D1 mod; hit rate 0.8% among 1,900; luminescence at 10 µM; in the data active = luminescence above about 3900
Isoprot counter: alters isoproterenol CRE-luciferase response in HEK293 cells | shares compounds with D1 mod | HEK293 D1 CRE-luciferase, isoproterenol EC30 counter-screen; active compounds read high | luminescence at 10 µM | hit rate 63% among 2,200 | AID 647;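 active = luminescence in either replicate above plate mean of wells with a partly effective reference agonist dose plus 3 SD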;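 also: isoproterenol raises cAMP through native beta-adrenoceptor Gs so signal bypasses D1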
* marks the source's active call; other numbers are inactive results; i = inactive; . = no result shown. This is one part of a sample in which hits are shown more often than they occur.

SMILES	hDAT+cocaine	D1 mod	BAP1 inh	D1 PAM confirm	D1 ag no DA	Isoprot counter
COc1cccc(C(C2C(=O)CC(C)(C)CC2=O)C2C(=O)CC(C)(C)CC2=O)c1	.	.	i	.	.	.
C=CCOc1ccc(C2Oc3ccccc3C3CC(c4ccccc4)=NN32)cc1 (centres undefined)	.	.	i	.	.	.
Cn1c(=O)[nH]c(=O)c2c1nc(SCC(=O)c1ccc(Cl)cc1)n2CCc1ccccc1	.	.	i	.	.	.
COc1ccc2oc(=N)c(-c3nnc4n3CCCCC4)cc2c1	1.42	.	.	.	.	.
CS(=O)(=O)N1CCN(c2nc3ccccc3s2)CC1	0.075	-0.704	i	.	.	.
CC(C)C(=O)OCCN=C1NS(=O)(=O)c2ccccc21	-1.16	.	.	.	.	.
CC(CSc1nc2ccccc2s1)Cn1c(N2CCCC2)nc2c1c(=O)[nH]c(=O)n2C (centres undefined)	0.502	2.46*	i	13288*	.	6552*
CC(=O)Nc1ccc(S(=O)(=O)Nc2ccc(C(=O)c3ccccc3)cc2)cc1	.	.	i	.	.	.
Cc1cc(=O)[nH]c(/N=C(\N)N2CCc3ccccc32)n1	.	.	i	.	.	.
CC(C)n1c(SCC(=O)N2CCCC2)nc2c1c(=O)n(C)c(=O)n2C	-0.0159	6.41*	i	13032*	1508	3048
CC(C)Nc1nc(-c2ccccc2)nc(-n2ccnc2)n1	-0.185	10.6*	i	23348*	1840	3780*
COc1ccc(N2C(=O)C3CCCN3C2c2ccccc2)cc1Cl (centres undefined)	-0.515	2.8*	i	5744*	1680	2896
CCOc1nc(-c2ccc(OC)cc2)ccc1-c1noc(-c2cccnc2)n1	.	0.000407	i	.	.	.
CCOc1cc(-c2noc(-c3cccnc3)n2)ccc1OC	0.302	19.2*	i	21224*	.	3220*
CCOC(=O)c1c(C)oc2ccc(N(C(=O)c3ccncc3)S(=O)(=O)c3cccc([N+](=O)[O-])c3)cc12	.	.	i	.	.	.
COc1cccc(C(=O)Nc2ccc(C(=O)O)cc2)c1	-0.697	-0.59	.	.	.	.
CCC(=O)N1CCc2cc(S(=O)(=O)N3CCN(c4ccccn4)CC3)ccc21	-1.63	2.66*	i	13196*	1512	3696*
c1ccc(-c2nc3nonc3nc2-c2ccccc2)cc1	.	6.77*	i	6860*	1656	3008
COc1ccc(Cl)cc1C(=O)N1CCC(Cc2ccccc2)CC1	.	.	i	.	.	.
CCOC(=O)c1c(C)n(-c2ccc(Cl)cc2)c2ccc(OC)cc12	.	.	i	.	.	.
CC1=C(C(=O)Nc2cccc(C)c2C)C(c2cccc(Cl)c2)NC(=S)N1 (centres undefined)	.	.	i	.	.	.
O=C1CSC(c2ccccc2[N+](=O)[O-])N1 (centres undefined)	.	.	i	.	.	.
COc1ccc(C(=O)COC(=O)CCN=C2NS(=O)(=O)c3ccccc32)cc1OC	-0.457	4.62*	i	13264*	1572	3656*
O=[N+]([O-])c1cccc(C(=Nc2cccc(Cl)c2)NO)c1	1.23	.	.	.	.	.
CCOc1cc(C2CC(=O)NC(SCC)=C2C#N)ccc1O (centres undefined)	-0.364	4.52*	i	6316*	1704	2924
SMILES	hDAT+cocaine	D1 mod	BAP1 inh	D1 PAM confirm	D1 ag no DA	Isoprot counter
COC(=O)c1ccc(Cn2cnc3c(sc4nc(N5CCOCC5)c5c(c43)CCCC5)c2=O)o1	0.569	6.76*	.	8596*	1424	4112*
Cc1ccc(Nc2nnc(-c3cc4ccccc4oc3=O)s2)cc1	.	.	i	.	.	.
CCOc1cc2c(C#N)c(N3CCOCC3)nc(N)c2c(N)n1	1.16	12.5*	.	11932*	1728	4580*
Cc1cccc(-c2c3c(=O)n(C)c(=O)n(C)c3cn2-c2ccccc2O)c1	0.84	5.8*	i	9336*	1844	3884
CCOc1ccc(-c2noc(-c3cccnc3)n2)cc1OC	.	4.26*	i	10956*	1728	2908
O=C(Cc1coc(-c2ccc(F)cc2)n1)NCc1ccccc1	1.14	0.707	i	.	.	.
COCCNC(=O)NC1(C(F)(F)F)Oc2ccc(Cl)cc2O1 (centres undefined)	-2.66	0.114	.	.	.	.
CCCCC(=O)OCCN1C(=O)c2cccc3c(N4CCCCC4)ccc(c23)C1=O	.	.	i	.	.	.
COc1cc(C2Nc3ccccc3NC3=C2C(=O)CC(C)(C)C3)cc(I)c1O (centres undefined)	.	.	i	.	.	.
CC(=O)Nc1ccc(Oc2cc(C#N)c(C#N)cc2N2CCCCCC2)cc1	2.07	4.94*	.	8364*	1744	3860*
CCCc1cc(=O)oc2cc(OCc3cccc(Cl)c3)ccc12	.	.	i	.	.	.
CCc1nc(N)c(C#N)c(-c2ccc(OC)c(OC)c2)c1C	0.138	6.72*	i	11376*	1860	5044*
O=C(CSc1nnc(-c2ccc(Cl)s2)o1)N1CCc2ccccc21	0.00696	-0.779	i	.	.	.
CCOC(=O)c1sc(NC(=O)CSc2nncs2)c(C(=O)OCC)c1C	-0.597	3.96*	.	6908*	1576	2668
O=C(NCc1ccco1)c1nnc(Cc2ccc(F)cc2)o1	-0.705	.	i	.	.	.
O=C(O)c1ccccc1NS(=O)(=O)c1ccc2c3c(cccc13)C(=O)N2	-1.29	-1.56	i	.	.	.
O=C(CN1CCCC(O)C1)N1c2ccccc2C=Cc2ccccc21 (centres undefined)	.	.	i	.	.	.
CCNc1nc(C)cc(COC)c1C#N	-0.87	4.75*	.	10012*	.	2860*
c1ccc(Cn2c(-c3cccs3)nc3nc4ccccc4nc32)cc1	-1	3.35	i	.	.	.
Clc1ccccc1OCc1nc(-c2ccccn2)no1	.	-2.34	i	.	.	.
CC1(C)c2[nH]c3ccccc3c2C[C@@H]2C(=O)N(Cc3ccccc3)C(=O)N21	0.492	.	.	.	.	.
O=C1CC(c2ccco2)CC2=C1C(c1ccco1)Nc1ccccc1N2 (centres undefined)	.	.	i	.	.	.
CN1C(=S)SC(C)(C)C1/[N+]([O-])=C/c1cccnc1 (centres undefined)	0.743	7.51*	i	5660	1560	3856
CCc1ccc(S(=O)(=O)N(C(=O)c2cccc([N+](=O)[O-])c2)c2ccc3oc(C)c(C(C)=O)c3c2)cc1	.	.	i	.	.	.
Cc1nc2nc(C)n(-c3ccccc3)c2s1	2.01	14.9*	i	21228*	1820	4412*
SMILES	hDAT+cocaine	D1 mod	BAP1 inh	D1 PAM confirm	D1 ag no DA	Isoprot counter
Cc1cc(C)nc(SCC(=O)c2c[nH]c3ccccc23)n1	.	.	i	.	.	.
CC(=O)N1N=C(c2ccc(Br)cc2)CC1c1ccc(N(C)C)cc1 (centres undefined)	.	.	i	.	.	.
Nc1c(-c2ccccc2)nc(Cl)nc1-c1ccccc1	0.11	.	.	.	.	.
Cc1cc(C)n(-c2nc(NCc3cccnc3)c3c4c(sc3n2)COC(C)(C)C4)n1	1.15	3.01*	i	14976*	1540	5200*
O=C(c1ccco1)N(Cc1ccc([N+](=O)[O-])cc1)c1ccc(Cl)cc1	0.559	.	.	.	.	.
CCOC(=O)c1oc2ccccc2c1NC(=O)c1ccccc1OC	0.877	4.47*	i	11400*	1632	4680*
O=c1oc2ccccc2n1CCCCCn1c(=O)oc2ccccc21	-0.845	0.183	i	.	.	.
CCOC(=O)N1CCN(C(=O)c2oc3ccc(S(=O)(=O)N4CCOCC4)cc3c2C)CC1	1.72	.	.	.	.	.
CC1=CCC2CC1NC(=O)CCOCCC(=O)NC2(C)C (centres undefined)	.	.	i	.	.	.
